Screening results from PubChem.
USP8 block: human USP8 deubiquitinase inhibition; 47,000 compounds, 4.2% hits; inhibition, % at 20 µM; P40818; purified USP8, Ub-rhodamine cleavage fluorescence, 30 min
USP28 inh: blocks human USP28 ubiquitin-rhodamine cleavage; purified USP28, Ub-rhodamine cleavage fluorescence, 30 min; 47,000 compounds, 3% hits; inhibition, % at 25 µM
USP10 block: human USP10 deubiquitinase inhibition; purified USP10, Ub-rhodamine fluorescence, 60 min; inhibition, % at 20 µM; 47,000 compounds, 1.1% hits
USP17 inh: blocks human USP17 ubiquitin-rhodamine cleavage; A8MUK1; inhibition, % at 50 µM; 47,000 compounds, 6.5% hits; purified USP17, Ub-rhodamine cleavage fluorescence, 3 h
USP30 inh: human USP30 deubiquitinase inhibition. purified USP30, Ub-rhodamine cleavage fluorescence. inhibition, % at 25 µM. 47,000 compounds, 5.3% hits
Large screens that a line does not name were inactive. A selection: hits, their analogues and other compounds. The true share with any hit is near 14%. No stated cut-off is given here; in the data, active means inhibition above about 30%; inactive means the rest.

CCCCCn1c(Sc2ccc(C)cc2)nc2c1c(=O)[nH]c(=O)n2C	USP17 inh 34.5, USP30 inh 52.8
CCn1c(=O)c2nscc2n(CC(=O)Nc2cccc(C)c2)c1=O	none
Cc1cccc(CNC(=O)Cn2cc(-c3nnco3)c3ccccc32)c1	USP17 inh 46
COc1ccccc1NC(=O)CN=C1NS(=O)(=O)C(c2ccc(F)cc2)=C1C	none
Cc1ccc(CNC(=O)c2cccc(N3C(=O)N4CCc5c([nH]c6ccccc56)[C@@]4(C)C3=O)c2)cc1	USP17 inh 63.7
COc1ccccc1CNC(=O)Cn1c(=O)c2c(ncn2CC(C)C)n(Cc2ccccc2)c1=O	USP30 inh 31
COc1ccc(NC(=O)c2ccc3ccnc(N4CCN(c5ccc(OC)cc5)CC4)c3c2)cc1	USP17 inh 47.3
COc1ccccc1CNC(=O)CCCCn1c(=O)c2ccccc2n(Cc2ccccc2C#N)c1=O	USP17 inh 65
Cc1cc2nccc(-c3ccco3)n2n1	none
O=C(O)c1ccccc1C(=O)N1CCN(c2ccc(C(F)(F)F)cn2)CC1	USP30 inh 32
CCCc1nc2sc3c(NCCCN4CCOCC4)ncnc3c2c2c1CCC2	USP28 inh 84.0
COc1ccc2nc(N(Cc3ccncc3)C(=O)c3ccccc3)sc2c1	none
CCOC(=O)C1CCN(C(=O)COc2ccc3c(=O)c(Oc4ccc(F)cc4)c(C)oc3c2)CC1	USP30 inh 30
Cc1ccc(OCC2Cn3c(nc4c3c(=O)[nH]c(=O)n4C)O2)cc1C (centres undefined)	USP17 inh 66.0 (no result: USP28 inh, USP30 inh)
O=S(=O)(Nc1ccc(Oc2ccccc2)cc1)c1ccccc1	USP8 block 34.4, USP28 inh 60.2, USP17 inh 69.6, USP30 inh 63.7
COc1cccc(NC(=O)COc2cccc(-n3cnnn3)c2)c1	none
O=C(Nc1ccccc1-c1nc2ccccc2[nH]1)c1sc2ccccc2c1Cl	USP8 block 59, USP10 block 33, USP17 inh 83
Cc1ccccc1-c1nc(CS(=O)(=O)CC(=O)Nc2ccccc2Cl)c(C)o1	none
COc1ccccc1-c1coc2cc(OC(=O)c3ccc(C(C)(C)C)cc3)ccc2c1=O	none
CCOc1cccc2sc(N(Cc3cccnc3)C(=O)CCc3ccccc3)nc12	USP30 inh 79.8
COc1ccc(OC)c(NC(=O)c2sccc2Oc2ccc(F)cc2[N+](=O)[O-])c1	USP30 inh 30
COc1ccc(-c2cc(C(=O)Nc3ccc4c(c3)OCO4)c3ccccc3n2)cc1	none
COc1ccccc1N1CCn2c(nc3cc(NS(C)(=O)=O)ccc32)C1	USP17 inh 40
COC(=O)c1ccc(N2CCN(C(=O)c3ccccc3)CC2)c(NC(=O)c2cc(OC)c(OC)c(OC)c2)c1	none
CCCCc1noc(CN2CCC3(CC2)CC3c2nc(-c3cccnc3)no2)n1 (centres undefined)	none
Cc1ccc(S(=O)(=O)Cc2nc3ccc(C(=O)O)cc3[nH]2)cc1	none
Cc1cc(C(F)(F)F)n2nc(C3CCN(C(=O)c4cnn(C)c4C)C3)cc2n1 (centres undefined)	USP8 block 92, USP17 inh 50
Cc1ccc(-n2ncc(C(=O)NCc3cccc(Cl)c3)c2C2CCNCC2)cc1Cl	USP30 inh 44 (no result: USP17 inh)
Cc1cccc(NC(=O)CCc2nnc3c(=O)n(-c4cccc(F)c4)ccn23)c1	USP8 block 38
O=C(COc1ccccc1-c1nnc(-c2ccccc2)o1)NCCCN1CCOCC1	none
Cc1ncc(-c2ccccn2)c(-c2ccc(CNC(=O)CCN3CCOCC3)cc2)n1	none
COc1ccccc1CNC(=O)CCc1c(C)nc2nc(C)nn2c1C	none
O=C(OCc1nc2ccc(Cl)cc2n1CCO)c1ccccc1C(=O)c1ccccc1	none
O=C(O)CNC(=O)[C@H](Cc1ccccc1)NC(=O)N1CCn2c1nc1ccccc12	none
COCC1OC(OC2OCC3OC4(OCC(O)(C(C)OC)C5OCOC54)OC3C2OC)C(OC)C(O)C1OC1OC(C)C(OC)C(OC2CC3(C)OC4(CC(O)C(OC5CC(OC6CC(C)([N+](=O)[O-])C(OC)C(C)O6)C(OC(=O)c6c(C)c(Cl)c(O)c(Cl)c6OC)C(C)O5)C(C)O4)OC3C(C)O2)C1O (centres undefined)	none
CCn1c(=O)c(=O)[nH]c2cc(C(=O)Nc3cccc(-c4csc(C)n4)c3)ccc21	USP28 inh 75, USP17 inh 58
CC(C)NC(=O)[C@H](Cc1ccccc1)NC(=O)N1CCn2c1nc1ccccc12	USP17 inh 33, USP30 inh 62
Fc1ccc(CSc2nnc(-c3ccccn3)n2Cc2ccco2)cc1	USP28 inh 56
COc1ccc(NC(=O)C2[C@@H]3C(=O)N(c4ccc5c(c4)OCO5)C(=O)[C@@H]3[C@H]3c4ccccc4C=CN23)cc1 (some centres undefined)	USP8 block 55.4
CN1C(=O)COc2cc(-c3noc(C(=O)NCCc4ccccc4)n3)ccc21	none
